# Results as given in PubChem BioAssay (NCATS).
# Inconclusive results are not listed. Entries that show only a call come without a potency. Calls of active or inactive are those of the source. Calls follow the shape of the dose curve; as a rule, active = well fitted inhibition curve with a large enough effect; inconclusive = small, poorly fitted or top-dose-only effect; inactive = flat fitted curve, though single readings scatter.
# System: AA1029
# Assay: qHTS profiling for inhibitors of Plasmodium falciparum proliferation (AID 504749); also: nearly all actives have a fitted effect of over 60% in size
# Details: P. falciparum in erythrocytes, SYBR Green DNA, 72 h; series mostly up to 28.7 µM
# Method in brief: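 Quantitative HTS: compounds pinned into medium, infected erythrocytes added (0.3% parasitemia, 2.5% hematocrit), 72 h culture at 37 C under 5% CO2. Saponin/Triton lysis with SYBR Green I, overnight RT, then fluorescence read.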
# Potency is read from the fitted curve at half-maximal effect.
row,Structure (SMILES),Potency
1,CCN(CC)CCOc1ccc(C(O)(Cc2ccc(Cl)cc2)c2ccc(C)cc2)cc1 (configuration not stated),11.2 µM (active)
2,CC[N+](CC)(CCNC(=O)C(=O)NCC[N+](CC)(CC)Cc1ccccc1Cl)Cc1ccccc1Cl,2.82 µM (active)
3,O=C1[C@H]2CCCC[C@H]2C(=O)N1CCCCN1CCN(c2nsc3ccccc23)CC1,inactive
4,COc1ccc(C2C(=O)c3ccccc3C2=O)cc1,inactive
5,NC(CS)C(=O)O (configuration not stated),15.8 µM (active)
6,O=C(N/N=C/c1ccccc1O)c1ccncc1,11.2 µM (active)
7,CCCCc1nc(Cl)c(CO)n1Cc1ccc(-c2ccccc2-c2nn[nH]n2)cc1,10 µM (active)
8,CCCCCCCCCCCCCCCCCC(=O)OCC(O)CO (configuration not stated),inactive
9,CC(=O)OCC(=O)[C@@]1(OC(C)=O)[C@@H](C)C[C@H]2[C@@H]3C[C@H](F)C4=CC(=O)C=C[C@]4(C)[C@@]3(F)[C@@H](O)C[C@@]21C,inactive
10,COc1cccc(CCc2ccccc2OCC(CN(C)C)OC(=O)CCC(=O)O)c1 (configuration not stated),3.98 µM (active)
11,CCOc1ccc(Cc2nccc3cc(OCC)c(OCC)cc23)cc1OCC,inactive
12,CN1CCC[C@@H]1c1cccnc1,inactive
13,CN1CCN(CCCN2c3ccccc3Sc3ccc(S(=O)(=O)N(C)C)cc32)CC1,inactive
14,C[C@@H]1CN(CCCn2c3ccccc3c3ccccc32)C[C@H](C)N1,4.47 µM (active)
15,CCN(CC)C(=O)/C(C#N)=C/c1cc(O)c(O)c([N+](=O)[O-])c1,inactive
16,CC(C)COC(=O)c1ccc(N)cc1,inactive
17,CC(C)NC[C@@H](O)COc1cccc2ccccc12,11.2 µM (active)
